The structures appear in SMILES notation. The panel holds about 83,000 compounds, 20% with a hit somewhere; the sample as a whole holds those more often.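 Treatment: one concentration, 48 hours, 96-well format. Scoring: percent growth, with anything below 10 considered active.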 Unmarked numbers belong to inactive results. Calls of active or inactive are those of the source.

The experiment relates to RPMI-8226 leukemia. The experiment in a line: NCI-60 one-dose screen, 48 h (100 = growth as untreated, 0 = no growth, -100 = all killed). The settings on record: 10 µM. The procedure:
Growth inhibition of the RPMI-8226 human tumor cell line is measured as a screen for anti-cancer activity. Cells are grown in 96 well plates and exposed to the test compound for 48 hours. Compounds are tested at a single concentration, which is 10^-5 M for most compounds. The reported endpoint is percent growth (GI% or GIPRCNT), where numbers from 0 - 100% represent growth inhibition, and numbers from -100% - 0 represent cell death. For example, a value of 40 represents 60% growth inhibition. A value of 0 means no net growth occurred over the course of the experiment. A value of -40 indicates 40% of cells at the beginning of the experiment died by the end of the experiment. A value of -100 means all cells are dead at the end of the experiment.
NCI-60 Human Tumor Cell Lines Screen was performed using the standard one-dose NCI protocol, which is described in more detail at https://dtp.cancer.gov/discovery_development/nci-60/default.htm.
Compounds with GIPRCNT values below 10 were considered active. Activity score was based on GIPRCNT using the following formula: […]
Score is 0 for GIPRCNT values of 100 or above, 50 for GIPRCNT values of 0, and 100 for GIPRCNT values of -100.
For the compound `COc1cc(C2CC(=O)Nc3c2ccc2ccccc32)cc(Br)c1OC` (stereo not given), the growth is -13.1% (active). `COC1(OC)C2(Cl)C=C(c3ccccc3)C1(Cl)C(Cl)=C2Cl` (stereo not given): the growth was 92.4%. Next, `NC(=S)N/N=C1\c2ccccc2-c2c(F)c(F)c(F)c(F)c21`: 67.1%. As for `CS(=O)(=O)Nc1cccc(C(=O)NCc2ccc(N3CCOCC3)cc2)c1`, the growth was 99.7%. Regarding `Clc1ccc2c(N3CCN(c4ccnc(NC5CCCCC5)n4)CC3)ccnc2c1`, the growth is 2.01% (active). In the case of `O=C(c1cnn2c1NC(c1ccc(F)cc1)C2)N1CCCCC1` (stereo not given) it was 103%; in that of `CCCCCCCCCCCC(=O)[O][Sn]([CH2]CCC)([CH2]CCC)[CH2]CCC`, -34% (active). In the case of `O=S(=O)(Nc1ccccc1Cl)c1ccc(-c2cnc(C3CC3)o2)cc1` it was 27.9%; in that of `FC(F)(F)Oc1ccc2c(c1)C[C@H]1C[C@@H](c3ccoc3)N2O1`, 92.3%. With `O=S(=O)(Nc1ncccn1)c1ccc(Nc2ccc3nnc(-c4ccncc4)n3n2)cc1`, the growth was 109%.

As to `Cc1cccc2c(=O)c3c(sc12)c(NCCCN)nc1ccccc13`, the growth was -29.9% (active). Next, `O=C(N/N=C/c1ccc2c(c1)OCO2)c1cnn2c1NC(c1ccccc1)C2` (stereo not given): 76.4%; `COc1ccc(-c2[nH]ncc2Nc2cc(OC)c(OC)c(OC)c2)cc1`: 33.2%. `CCOC(=O)C(CC(c1ccccc1)N1CCCCC1)[N+](=O)[O-]` (stereo not given): the growth was 57.9%. Regarding `COc1ccc(OC)c(C2C(C#N)=C(N)Oc3cc(O)ccc32)c1` (stereo not given), the growth is 84.5%.

`COc1ccc(/C=N/NC(=O)c2cnn(CC(O)Cc3ccccc3)c2N)cc1OC1CCCC1` (stereo not given): the growth is 55.4%. Next, `Nc1c(Br)cc(Br)cc1-c1n[nH]c(=O)[nH]c1=O`: 99.6%; `CCCCC(O)Cn1ncc(C(=O)OCC)c1NC(=O)NCc1ccccc1C(F)(F)F` (stereo not given): 88.6%.

For the compound `O=c1oc2ccccc2cc1-c1csc(N=Nc2c(O)[nH]c3ccc(Cl)cc23)n1`, the growth is 105%.

As for `CCN1C(=O)C2(Nc3ccccc3S2)c2cc(C)ccc21` (stereo not given), the growth was 92.9%. Next, `CCOC(=O)c1cnn(CC(O)c2ccc(F)cc2)c1NC(=O)Nc1ccccc1F` (stereo not given): 82.9%; `CC1=C(C/C=C(\C)CCC[C@H](C)CCC[C@H](C)CCCC(C)C)C(=O)c2ccccc2C1=O`: 106%; `CCOc1ccc(-c2cnnn2-c2nonc2-n2cccc2)cc1`: 12.5%. Next, `COc1ccc(OC)c2ncccc12`: 94.9%; `Oc1ccccc1/C=N/Nc1nc2ccccc2s1`: 35.8%; `COc1ccc(Nc2[nH]n(C3=Nc4ccccc4Sc4ccccc43)c(=O)c2C#N)cc1`: 37%. Next, `Nc1ccccc1-c1n[nH]c(=O)[nH]c1=O`: 105%; `Cc1nc2cc(Nc3nc(Nc4ccc(F)cc4)nc(N4CCN(C)CC4)n3)ccc2n1Cc1ccccc1`: -40.2% (active); `C=C1CC[C@@H]2[C@@](C)(CCC[C@]2(C)C(=O)O)[C@@H]1CC[C@H](CO)CCO`: 113%. For `COc1cc(-c2nc(Nc3nc4ccccc4[nH]3)nc(N)c2C#N)cc(OC)c1OC`, the growth is 69.8%. Next, `COC(=O)c1ccc(C(=O)Nc2ccccc2N)cc1`: 12.6%; `CCCN(CCC)c1ccc(/C=C/c2ccc3cc(OCC)ccc3n2)cc1`: 35.6%; `COc1cc(-c2ccc3cc(OC)c(OC)c(OC)c3c2)cc(OC)c1OC`: 53.1%.

For the compound `CC(C)(C)[Si](C)(C)OC1[C@@H](CNC(=O)NC(=O)CCl)O[C@@H](n2cnc3c(N)ncnc32)[C@H]1O[Si](C)(C)C(C)(C)C` (stereo not given in full), the growth was -43% (active). Next, `Cn1c(=O)c2c(-c3ccccc3F)n(-c3ccc4c(c3)OCO4)cc2n(C)c1=O`: 52.9%.

As to `COc1cccc(OC(=O)c2ccccc2)c1OC(=O)c1ccccc1`, the growth was 68.6%. In the case of `C=C(C)CCCC(C)CC#N` (stereo not given) it was 102%; in that of `O=C1C(Br)=C(c2ccccc2)C(=O)C(Br)=C1c1ccccc1`, 99.2%. As to `CCSc1nnc2c3cc(Br)ccc3n(C)c2n1`, the growth is 104%. Regarding `CC(=O)Nc1ccc(S(=O)(=O)N/N=C\c2ccc(Cl)c(Cl)c2)cc1`, the growth was 92.5%.

For the origin of these results see PubChem BioAssay (NCI).
